The text below walks through data of PubChem BioAssay (Tox21).

SMILES strings stand for the structures. Values without a mark were called inactive. Results filed as inconclusive are left out. The source made the active and inactive calls. Unless noted, the call rests on the fitted dose curve; in most records, active means well fitted curve in the direction sought with a large enough effect in the repeat runs; inconclusive means weak or mixed curves; inactive means no such curve, though single readings can be large; an effect the other way counts as inactive or inconclusive.

Experiment [1] has as its target Progesterone receptor (Homo sapiens) (UniProt P06401). The experiment in a line: qHTS assay to identify small molecule agonists of the progesterone receptor (PR) signaling pathway (AID 1346784; calls by dose curve; further: nearly all actives have a fitted effect of over 30% in size). A digest of the protocol:
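Reporter assay, GripTite PR-UAS-bla HEK 293T cells: 16 hr exposure to DMSO-dissolved compounds at 37C, 5% CO2, in steroid-depleted (2% charcoal-stripped FBS) medium; beta-lactamase measured by FRET fluorescence.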
Background: Quantitative high-throughput screening tests each substance at several concentrations.

The target is the same in experiment [2]. Nature of the experiment: qHTS assay to identify small molecule antagonists of the progesterone receptor (PR) signaling pathway (AID 1346795; active means well fitted inhibition curve with a large enough effect in the signal ratio in the repeat runs, not every such curve was filed as active; the % refers to the signal ratio). A digest of the protocol:
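Stimulus R5020 at 1 nM final; cells HEK293T PR-UAS-bla; medium with 2% charcoal-stripped FBS; compound exposure 16 hr at 37C, 5% CO2; detection by FRET beta-lactamase substrate, 2 hr, room temperature.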

Experiment [3] is described as follows: qHTS assay to identify small molecule antagonists of the progesterone receptor (PR) signaling pathway - cell viability counter screen (AID 1346798). Further: series mostly up to about 92 µM; nearly all actives have a fitted effect of over 50% in size. The gist of the method: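 In the same plates used for the beta-lactamase readout, cell viability of compound- and R5020-treated PR-UAS-bla HEK293T cells (16 hr, 37C) was assessed by CellTiter-Glo luminescence.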

Experiment [4] in a line: qHTS assay to identify small molecule agonists of the progesterone receptor (PR) signaling pathway - cell viability counter screen (AID 1346799; calls by dose curve; further: nearly all actives have a fitted effect of over 45% in size). The gist of the method: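 Multiplexed viability read: CellTiter-Glo luminescence, 30 min RT, following LiveBLAzer FRET measurement on PR-UAS-bla HEK293T cells exposed to compounds 16 hr.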
Experiment [5] in a line: qHTS assay to identify small molecule antagonists of the TGF-beta/Smad signaling pathway - cell viability counter screen (AID 1346824). Further: nearly all actives have a fitted effect of over 50% in size. A digest of the protocol:
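SBE-bla HEK 293T cells were plated overnight at 37 C, then given compounds in DMSO plus TGF-beta1 (added as 0.25 ng/mL solution) for 5 hr. After the bla read, CellTiter-Glo was added to the same wells and luminescence read after 30 min at room temperature.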

The nature of experiment [6]: qHTS assay to identify small molecule agonists of the TGF-beta/Smad signaling pathway - cell viability counter screen (AID 1346829). Further: top concentration of the series differs between compounds; nearly all actives have a fitted effect of over 45% in size. A digest of the protocol:
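Here the cytotoxicity of library compounds is measured in SBE-bla HEK 293T cells treated for 5 hr, using CellTiter-Glo added to wells already read for the beta-lactamase reporter.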

Experiment [7] can be described thus: qHTS assay to identify small molecule agonists of the TGF-beta/Smad signaling pathway (AID 1346859; active means well fitted activation curve with a large enough effect in the signal ratio in the repeat runs, not every such curve was filed as active; the % refers to the signal ratio; further: series mostly up to about 77 µM). A digest of the protocol: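 Screening used HEK 293T SBE-bla cells at 4,000/well. Test agents: 5 hr, 37 C. Detection: FRET substrate, 2 hr RT, then excitation 405 nm with emissions at 460 and 530 nm.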
A short description of experiment [8]: Human pregnane X receptor (PXR) small molecule agonists, qHTS cell viability counter screen (AID 1346977). Further: nearly all actives have a fitted effect of over 50% in size. The gist of the method: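 In each well, the PXR reporter HepG2 line was checked for viability: CellTiter-Fluor reagent added 23hr post-dosing, fluorescence read after 1hr incubation at 37C.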
Experiment [9] can be described thus: Caspase-3/7 induction in HepG2 cells by small molecules, qHTS assay (AID 1346978). Further: nearly all actives have a fitted effect of over 15% in size. The gist of the method: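 Wild-type HepG2 cells (2,000/well) were settled 5 h at 37 C, 5% CO2, then exposed to compounds in DMSO for 17 h. Caspase-3/7 activity was read by luminescence 30 min after adding Caspase-Glo 3/7 reagent at room temperature.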
A short description of experiment [10]: Caspase-3/7 induction in CHO-K1 cells by small molecules, qHTS assay (AID 1346980). Further: nearly all actives have a fitted effect of over 15% in size. The gist of the method: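 Wild-type cells were seeded at 1,500 per well and settled 5 hr at 37 C, 5% CO2, then exposed to DMSO-dissolved compounds for 17 hr. Caspase-Glo 3/7 reagent was added, and luminescence was read after 30min at room temperature.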
A short description of experiment [11]: Caspase-3/7 induction in HepG2 cells by small molecules, qHTS cell viability counter screen (AID 1346981). Further: series mostly up to about 92 µM; nearly all actives have a fitted effect of over 30% in size. The gist of the method:
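HepG2, WT, 2,000 cells/well; 5 hr pre-incubation 37 C/5% CO2; compound pin-transferred from DMSO; 16 hr exposure; CellTiter-Fluor, 1 hr; fluorescence read.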

Experiment [12] concerns the target Nuclear receptor subfamily 1 group I member 2 (Homo sapiens) (UniProt O75469). Nature of the experiment: Human pregnane X receptor (PXR) small molecule agonists, qHTS assay (AID 1346982). Further: nearly all actives have a fitted effect of over 35% in size. The gist of the method: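 Luciferase signal from ONE-Glo (30 min, room temperature) measured activation of hPXR-driven CYP3A4 reporter expression in PXR-Luc HepG2 cells treated with compounds for 24 hr at 37 C.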

Experiment [13] can be described thus: Caspase-3/7 induction in CHO-K1 cells by small molecules, qHTS cell viability counter screen (AID 1346979). Further: nearly all actives have a fitted effect of over 35% in size. The gist of the method: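 Following a 5hr settling period, CHO-K1 cells at 1,500 per well received DMSO-dissolved compounds. Cell viability was quantified 16hr later by CellTiter-Fluor fluorescence, measured after 1hr with reagent at 37C.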
For experiment [14], the target named is Cytochrome P450 2D6 (Homo sapiens) (UniProt P10635). The experiment in a line: Cytochrome P450 Family 2 Subfamily D Member 6 (CYP2D6) small molecule antagonists: luciferase reporter qHTS assay (AID 1671196). Further: nearly all actives have a fitted effect of over 50% in size. Further: potency means the concentration at half of the fitted maximal effect. The gist of the method:
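Read-out is luminescence from luciferin formed by CYP2D6 turnover of a proluciferin substrate, recorded as relative luminescence units. Reactions ran 1 h at room temperature after NADPH regeneration solution was added.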
(Reporter assays use an easily measured gene product as a stand-in for the process of interest.)

In experiment [15] the target is Cytochrome P450 2C19 (Homo sapiens) (UniProt P33261). Nature of the experiment: Cytochrome P450 Family 2 Subfamily C Member 19 (CYP2C19) small molecule antagonists: luciferase reporter qHTS assay (AID 1671197). Further: nearly all actives have a fitted effect of over 65% in size. Further: potency means the concentration at half of the fitted maximal effect. A digest of the protocol: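 Light output is proportional to CYP2C19 activity: proluciferin substrate is converted to luciferin, then detected by a luciferin detection reagent that also stops the 1 h, 37C NADPH-driven reaction. Ketoconazole serves as positive control.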
Cytochrome P450 2C19 (Homo sapiens), sequence (P33261 whole entry, looked up): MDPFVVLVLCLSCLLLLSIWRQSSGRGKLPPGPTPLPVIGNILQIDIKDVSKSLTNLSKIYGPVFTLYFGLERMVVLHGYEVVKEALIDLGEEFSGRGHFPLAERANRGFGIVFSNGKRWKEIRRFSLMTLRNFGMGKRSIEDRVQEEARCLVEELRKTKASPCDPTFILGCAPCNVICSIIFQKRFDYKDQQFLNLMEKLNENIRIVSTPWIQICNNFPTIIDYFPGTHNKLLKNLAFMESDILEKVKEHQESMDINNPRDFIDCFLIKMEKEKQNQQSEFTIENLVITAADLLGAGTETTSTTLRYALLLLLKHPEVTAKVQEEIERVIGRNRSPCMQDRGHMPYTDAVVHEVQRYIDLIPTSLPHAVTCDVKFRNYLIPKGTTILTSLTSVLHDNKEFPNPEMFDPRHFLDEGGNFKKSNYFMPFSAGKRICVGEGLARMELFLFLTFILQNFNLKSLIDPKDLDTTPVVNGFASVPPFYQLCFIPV

Experiment [16] deals with Nuclear receptor subfamily 1 group I member 2 (Rattus norvegicus) (UniProt Q9R1A7). The experiment in a line: Rat pregnane X receptor (rPXR) activation by small molecules, qHTS assay (AID 1346983). Further: nearly all actives have a fitted effect of over 20% in size. The note with it: rPXR luciferase reporter cells, One-Glo luminescence, 24 h; active compounds read high. The gist of the method: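 Cell-based rPXR luciferase reporter assay, 2,000 cells per well, rested 5hr at 37 C before compound addition in DMSO, then 24 hr at 37 C. One-Glo reagent was added and luminescence read after 30 min at room temperature.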
Nuclear receptor subfamily 1 group I member 2 (Rattus norvegicus), sequence (Q9R1A7 whole entry, looked up): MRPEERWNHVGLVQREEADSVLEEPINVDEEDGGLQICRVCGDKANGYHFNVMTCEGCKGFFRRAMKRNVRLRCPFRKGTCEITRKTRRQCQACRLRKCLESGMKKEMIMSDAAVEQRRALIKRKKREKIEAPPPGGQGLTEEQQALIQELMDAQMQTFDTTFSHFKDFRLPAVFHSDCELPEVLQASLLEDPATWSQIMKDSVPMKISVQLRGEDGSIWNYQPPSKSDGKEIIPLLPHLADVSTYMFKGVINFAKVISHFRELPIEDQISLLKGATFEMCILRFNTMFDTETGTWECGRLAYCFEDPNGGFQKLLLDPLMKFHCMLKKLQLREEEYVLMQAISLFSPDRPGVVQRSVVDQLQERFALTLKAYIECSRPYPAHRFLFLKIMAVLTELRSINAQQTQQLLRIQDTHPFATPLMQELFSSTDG

The target in experiment [17] is Nuclear receptor subfamily 1 group I member 2 (Homo sapiens) (UniProt O75469). Nature of the experiment: CYP3A4 induction through human pregnane X receptor (PXR) by small molecules, qHTS assay (AID 1346984). Further: nearly all actives have a fitted effect of over 40% in size. A digest of the protocol: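 Luminescence readout: luciferase signal after One-Glo (30 min, room temperature), following 3 h at 37C with 3uM final Luciferin-IPA P450 substrate. Cells were DPX-2 (HepG2, PXR/CYP3A4-luc co-transfected) dosed for 24 h.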
Nuclear receptor subfamily 1 group I member 2 (Homo sapiens), sequence (O75469 whole entry, looked up): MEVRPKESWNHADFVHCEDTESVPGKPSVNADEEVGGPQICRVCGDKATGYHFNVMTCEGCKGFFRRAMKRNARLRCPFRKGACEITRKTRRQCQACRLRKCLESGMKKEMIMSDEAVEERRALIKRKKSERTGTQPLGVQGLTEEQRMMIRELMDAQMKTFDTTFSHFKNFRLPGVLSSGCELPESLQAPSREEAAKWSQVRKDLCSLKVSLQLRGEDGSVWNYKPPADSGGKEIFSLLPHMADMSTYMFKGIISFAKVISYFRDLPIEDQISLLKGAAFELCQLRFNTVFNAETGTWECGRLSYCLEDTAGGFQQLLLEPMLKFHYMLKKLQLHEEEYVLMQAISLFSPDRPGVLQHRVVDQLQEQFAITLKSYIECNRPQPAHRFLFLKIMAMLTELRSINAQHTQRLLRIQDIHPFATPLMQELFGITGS

For experiment [18] the target is unchanged. Nature of the experiment: Human pregnane X receptor (PXR) activation by small molecules, qHTS assay (AID 1346985). Further: nearly all actives have a fitted effect of over 40% in size. The gist of the method:
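DPX-2 cells (HepG2 co-transfected with a PXR response element and a CYP3A4-promoter luciferase construct) were seeded at 2,000 per well, rested 5 hr at 37C, then exposed to DMSO-dissolved compounds for 24 hr. Activation was read as luciferase luminescence.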

For experiment [19], the target named is Thyrotropin-releasing hormone receptor (Homo sapiens) (UniProt P34981). Nature of the experiment: qHTS assay to identify small molecule antagonists of the thyrotropin-releasing hormone receptor (TRHR) signaling pathway (AID 1346877; active means well fitted inhibition curve with a large enough effect in the repeat runs, not every such curve was filed as active; further: series mostly up to about 51 µM). The gist of the method: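 Intracellular calcium fluorescence, read kinetically every second over 3 min, reports TRH-evoked signalling in HEK293 cells carrying TRHR. Test compounds were added 5 min ahead of a 1 nM TRH challenge.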
Thyrotropin-releasing hormone receptor (Homo sapiens), sequence (P34981 whole entry, looked up): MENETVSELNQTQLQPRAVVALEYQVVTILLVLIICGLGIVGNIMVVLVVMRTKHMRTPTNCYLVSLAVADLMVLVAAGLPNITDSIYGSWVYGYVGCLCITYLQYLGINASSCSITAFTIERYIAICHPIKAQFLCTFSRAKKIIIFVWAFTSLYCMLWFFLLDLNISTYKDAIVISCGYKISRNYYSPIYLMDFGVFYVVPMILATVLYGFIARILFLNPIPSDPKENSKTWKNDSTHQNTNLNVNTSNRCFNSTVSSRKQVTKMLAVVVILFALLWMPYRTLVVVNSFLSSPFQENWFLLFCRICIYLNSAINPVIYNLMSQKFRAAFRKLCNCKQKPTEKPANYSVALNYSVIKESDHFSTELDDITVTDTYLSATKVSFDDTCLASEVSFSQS

The target is the same in experiment [20]. The experiment in a line: qHTS assay to identify small molecule agonists of the thyrotropin-releasing hormone receptor (TRHR) signaling pathway (AID 1346891; calls by dose curve; further: series mostly up to about 58 µM). A digest of the protocol: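 Readout was intracellular calcium fluorescence in TRHR-Hek293 cells. Cells were incubated 18 h, dye-loaded 2 h at 37 °C, and treated with compound in agonist mode.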
On the % scale 0 is the no-effect control and ±100 the full control effect.

Cytochrome P450 2D6 (Homo sapiens), sequence (P10635 whole entry, looked up): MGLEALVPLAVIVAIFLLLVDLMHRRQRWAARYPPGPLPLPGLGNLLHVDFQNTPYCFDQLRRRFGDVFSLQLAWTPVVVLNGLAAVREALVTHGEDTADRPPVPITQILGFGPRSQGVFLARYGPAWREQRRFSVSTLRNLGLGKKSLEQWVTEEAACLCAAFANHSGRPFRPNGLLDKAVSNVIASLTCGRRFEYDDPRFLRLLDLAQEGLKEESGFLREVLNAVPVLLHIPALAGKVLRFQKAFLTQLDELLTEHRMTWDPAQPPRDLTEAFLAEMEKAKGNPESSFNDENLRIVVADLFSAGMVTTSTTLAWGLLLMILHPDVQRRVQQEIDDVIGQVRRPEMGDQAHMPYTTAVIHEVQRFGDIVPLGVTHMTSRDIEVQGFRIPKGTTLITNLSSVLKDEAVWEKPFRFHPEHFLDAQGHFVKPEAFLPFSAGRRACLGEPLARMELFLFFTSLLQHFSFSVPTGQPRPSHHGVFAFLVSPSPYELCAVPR
Progesterone receptor (Homo sapiens), sequence (P06401 whole entry, looked up): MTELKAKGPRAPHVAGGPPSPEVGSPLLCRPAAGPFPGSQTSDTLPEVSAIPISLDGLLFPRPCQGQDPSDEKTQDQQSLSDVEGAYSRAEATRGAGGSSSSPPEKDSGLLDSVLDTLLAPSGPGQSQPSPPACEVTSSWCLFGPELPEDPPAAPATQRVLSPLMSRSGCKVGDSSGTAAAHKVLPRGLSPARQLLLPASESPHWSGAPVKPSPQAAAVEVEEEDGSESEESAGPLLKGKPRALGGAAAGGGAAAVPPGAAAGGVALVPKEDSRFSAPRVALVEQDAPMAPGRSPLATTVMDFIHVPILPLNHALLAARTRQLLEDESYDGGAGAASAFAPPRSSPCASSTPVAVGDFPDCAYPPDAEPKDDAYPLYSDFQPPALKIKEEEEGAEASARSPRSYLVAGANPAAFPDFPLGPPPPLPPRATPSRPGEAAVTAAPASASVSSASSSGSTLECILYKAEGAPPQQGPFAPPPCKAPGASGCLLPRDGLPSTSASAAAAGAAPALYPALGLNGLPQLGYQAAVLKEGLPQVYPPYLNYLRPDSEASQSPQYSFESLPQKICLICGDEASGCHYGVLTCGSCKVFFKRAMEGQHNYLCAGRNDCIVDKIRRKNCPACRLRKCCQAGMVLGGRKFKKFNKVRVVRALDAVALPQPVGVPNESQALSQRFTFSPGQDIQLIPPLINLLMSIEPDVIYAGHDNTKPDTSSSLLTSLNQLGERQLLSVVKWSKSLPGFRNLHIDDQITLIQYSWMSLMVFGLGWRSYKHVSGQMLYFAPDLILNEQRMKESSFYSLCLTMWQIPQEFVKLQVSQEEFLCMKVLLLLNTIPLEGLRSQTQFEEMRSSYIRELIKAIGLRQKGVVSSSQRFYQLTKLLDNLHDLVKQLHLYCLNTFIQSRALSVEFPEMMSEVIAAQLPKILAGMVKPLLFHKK

With `CO/N=C(/C(=O)N[C@@H]1C(=O)N2C(C(=O)OCOC(=O)C(C)(C)C)=C(C)CS[C@H]12)c1csc(N)n1`, the Potency result in experiment [1], in [2], in experiment [3], in experiment [4], in experiment [5] and in experiment [8] was “inactive” throughout. Further, the Potency entry in [9], in [11] and in [12] was “inactive” each time. Also, the compound was called inactive in experiment [6], in experiment [7] and in [10].
As for `CN1CCC(=C2c3ccccc3CC(=O)c3sccc32)CC1`, the Potency result in experiment [1], in [2], in [3], in experiment [4], in [5] and in experiment [9] was “inactive” throughout. Moreover, the Potency entry in experiment [13], in [11] and in experiment [12] was “inactive” each time. Also, the compound was called inactive in [6], in [7] and in experiment [10]. In addition, the values for the Potency in [14] and in [15] were 2.45 µM (active) and 34.7 µM (active), respectively.
Consider `CCOc1ccc(C(=O)OCCN(CC)CC)cc1`, for which the Potency entry in experiment [1], in [2], in experiment [3], in experiment [4], in experiment [5] and in experiment [8] was “inactive” throughout. Also, the Potency entry in experiment [9], in [13], in experiment [11], in experiment [12], in experiment [17] and in experiment [18] was “inactive” in each case. The Potency entry in experiment [15] is “inactive”. The result in experiment [6], in [7] and in [10] was inactive. Moreover, the max activation in [16] was -2.52%. The Potency in experiment [14] is 1.55 µM (active).
For `C[C@@H]1CCN(C(=O)[C@H](CCCN=C(N)N)NS(=O)(=O)c2cccc3c2NC[C@H](C)C3)[C@@H](C(=O)O)C1`, the Potency result in experiment [1], in experiment [2], in [3], in [5], in experiment [9] and in experiment [13] was “inactive” each time. Also, the Potency result in experiment [11], in [12], in experiment [17], in [18], in [14] and in experiment [15] was “inactive” throughout. The result in experiment [6], in [7], in [19], in [20] and in experiment [10] was inactive. Also, in experiment [16], the max activation is -0.172%.
`CCO/C([O-])=N/c1c[n+](N2CCOCC2)no1`: the Potency result in experiment [1], in experiment [2], in [3], in [5], in experiment [8] and in experiment [9] was “inactive” throughout. In addition, the Potency entry in experiment [13], in experiment [11], in [12], in experiment [17], in experiment [18] and in experiment [14] was “inactive” each time. Further, the Potency entry in experiment [15] is “inactive”. In addition, the call in experiment [6], in experiment [7], in experiment [20] and in experiment [10] was inactive. Also, the max activation in experiment [16] is 0.703%.
In the case of `C[N+](C)(C)CCCCCC[N+](C)(C)C`, the Potency result in experiment [1], in experiment [2], in experiment [3], in experiment [5], in experiment [8] and in experiment [9] was “inactive” each time. In addition, the Potency result in experiment [13], in experiment [11], in [14] and in [15] was “inactive” throughout. Also, the compound was classed as inactive in [6], in [7], in experiment [20] and in experiment [10]. The max activation in [16] was 0.135%.
